# According to the supplement of paper PMC4954754:
# ± gives the uncertainty stated by the source.
# Test system: HEK293T-Rex XBP1-RLuc
# Assay: XBP1-RLuc splicing reporter activation, triplicate, relative to 500 nM thapsigargin (% of thapsigargin); higher = stronger IRE1/XBP1s reporter activation
# Conditions: 6.8 µM; 18 h; screen: confirmation
# Method: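 HEK293T-Rex cells stably expressing the ERSE-firefly luciferase (BiP promoter, ATF6-preferring) or XBP1-splicing Renilla luciferase (IRE1/XBP1s) reporter, 1536-well plates, compound at 6.8 µM for 18 hr at 37 °C; luminescence read […] and expressed as % activation = 100*(compound - median DMSO)/(median 500 nM thapsigargin - median DMSO). Primary screen was single-pass; confirmation screen in triplicate (mean ± SD).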
row,SMILES,XBP1-RLuc splicing reporter activation
1,O=C(N/N=C/c1ccc(O)c(O)c1)c1ccc(Br)cc1,20.9 ± 0.79
2,Cc1ccc(O)c(NC(=O)c2cc(-c3ccc(F)cc3)on2)c1,15.9 ± 0.37
3,O=C(Nc1nc2c(s1)CCCC2)c1cccc2ccccc12,3.36 ± 1.8
4,Cc1ccc(/C=N/NC(=O)c2cccc(F)c2)cc1,2.01 ± 0.32
5,CC1(C)Cc2ccccc2/C(=C/C(=O)C(=O)N/N=C/c2ccc(O)c(O)c2)N1,16.2 ± 2.9
6,CCCCCC(=O)Nc1ccc(C(=O)Nc2ccccc2O)cc1,9.29 ± 0.42
7,CCOc1ccc(/C=C(\C#N)c2[nH]nc(N)c2C#N)cc1OCC,7.63 ± 1
8,Cc1ccc(C)c(/C=N/Nc2nncc3ccccc23)c1,5.57 ± 0.69
9,O=C(COC(=O)c1ccc(O)c(O)c1)Nc1nc(-c2ccccc2)cs1,18.6 ± 3.9
10,Oc1ccccc1/C=N\Nc1nc2ccccc2o1,19.1 ± 1.9
11,O=C(/C=C/c1ccccc1)Nc1ccc(Cl)cn1,1.96 ± 0.26
12,CCCc1cc(C(=O)Nc2cc(C)ccc2O)no1,24.5 ± 4.7
13,CCCNc1ccnc(N2CCc3ccccc3C2)n1,-1.35 ± 0.17
14,N#CC1=C(N)Oc2c(ccc3ccccc23)C1c1ccsc1 (stereo not drawn),9.04 ± 1.1
15,CCCCNC(=O)c1cc(-c2cccs2)on1,9.51 ± 1.7
16,COc1ccc(C2C=C3Oc4ccccc4N=C3NN2)cc1 (stereo not drawn),4.19 ± 0.13
17,Cc1ccc2nc(/C(C#N)=C\c3cc(Cl)cc4c3OCOC4)[nH]c2c1,12.1 ± 2.3
18,Cc1cc(C)c2nc3sc(C(=O)N4CCCCC4)c(N)c3cc2c1,1.34 ± 0.73
19,CCN(CC)c1ccc2cc(-c3nc4ccccc4n3C)c(=O)oc2c1,9.31 ± 0.79

row,SMILES,XBP1-RLuc splicing reporter activation
1,CN(C)c1ccc(C(=NO)c2ccc(N(C)C)cc2)cc1,6.61 ± 1.1
2,O=[N+]([O-])c1ccc(N/N=C/c2ccccc2O)cc1,2.37 ± 0.96
3,O=C(/C=C/c1ccccc1)Nc1ccc(Br)cn1,0.069 ± 1.1
4,O=C(N/N=C\C(Cl)=C\c1ccccc1)c1n[nH]c2c1CCCC2,6.87 ± 1.5
5,O=C(NC1CCCC1)c1cc(-c2cccs2)on1,4.95 ± 0.3
6,Cc1ccc(O)c(N=CC2=C(O)c3ccccc3C2=O)c1,24.1 ± 1.3
7,Cc1ccc(O)c(NC(=S)NC(=O)/C=C/c2ccco2)c1,1.05 ± 0.43
8,C(=N/Nc1nnc2c(n1)[nH]c1ccccc12)/c1c[nH]c2ccccc12,9.3 ± 1.4
9,CS(=O)(=O)c1ncc(Cl)c(C(=O)C(C#N)c2nc3ccccc3s2)n1 (stereo not drawn),19.5 ± 4.9
10,O=C(N/N=C/c1cccc(O)c1O)c1ccccn1,27 ± 0.75
11,CCc1nc2sc(C(=O)c3ccccc3)c(N)c2cc1C,2.72 ± 1.5
12,N#Cc1c(NC(=O)c2cccc(F)c2)sc2c1CCC2,2 ± 0.56
13,Cc1ccc(O)c(-c2cc(-c3cccs3)[nH]n2)c1,7.79 ± 0.86
14,COc1cccc(/C=N/NC(=O)c2ccc(NC(=O)c3ccc(C)cc3)cc2)c1O,86.3 ± 12
15,Cc1cc2nc(-c3ccc(SCC#N)nc3)[nH]c2cc1C,2.7 ± 0.91
16,O=C(c1ccccc1)c1c(O)ccc2c(C(=O)c3ccccc3)c(O)ccc12,15.8 ± 2.8
17,CC(=Nc1ccc(O)cc1)c1sc2ccccc2c1O,15.7 ± 4.1
18,Cc1ccc(Nc2nc(N)c3ccccc3n2)cc1Cl,8.06 ± 2.4
19,Cc1ccccc1-c1cc(=O)c2cc(Cl)ccc2o1,8.38 ± 3.8
